From PubChem
Only a selection was taken, and hits are over-represented in it overall.
Marburg entry inh: blocks Marburg virus binding to or entry into cells. 300,000 tested, 1.8% active. AID 540276. Potency, µM (series often up to 37.8 µM), inactives show top-dose activity change, negative = inhibition, most hits filed as inhibitors. Marburg virus pseudotyped entry inhibition, cell reporter; calls by dose curve; tested in HEK293 cells; also: potency is read from the fitted curve at half-maximal effect; % is scaled to controls: 0 for no effect and ±100 for the full control effect
CHX counter: counter-screen for Shiga toxin inhibitors: cycloheximide protein synthesis inhibition; max response, %; 300,000 tested, 12% active; AID 2314; cell reporter, cycloheximide protein synthesis inhibition counterscreen; in the data active = max response mostly above about 13%, no sharp cut-off; inactive = mostly below about 14%; also: read at 38.3 µM for the half of the compounds with a filed dose; 0% is about no effect
Lassa entry inh: blocks Lassa virus binding to or entry into cells. Lassa virus pseudotype entry inhibition, cell reporter. Potency, µM (highest dose often 37.9 µM), for the others: top-dose activity change, negative = inhibition, hits mostly inhibitors. 300,000 tested, 1.2% active; calls by dose curve; tested in HEK293 cells; also: potency is read from the fitted curve at half-maximal effect; % is scaled to controls: 0 for no effect and ±100 for the full control effect; nearly all actives have a fitted effect of over 50% in size
AMA1-RON2 inh: disrupts binding of P. falciparum AMA1 to RON2. AlphaScreen AMA1-biotinylated RON2 peptide binding. AID 720542. 360,000 tested, 0.2% active. Potency, µM (highest dose often 58.2 µM), inactives show at the top dose activity change, negative = inhibition, most hits filed as inhibitors; active = well fitted inhibition curve with a large enough effect; inconclusive = small, poorly fitted or top-dose-only effect; inactive = no such curve, though single readings can be large or run the other way;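 also: potency is read from the fitted curve at half-maximal effect; 0% = vehicle wells and -100% = peptide control; nearly all actives have a fitted effect of over 45% in size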
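AMA1 (3D7) with his tag at 25 nM final met compounds first, then biotinylated RON2 peptide at 25 nM; detection used donor plus acceptor beads, 10 µg/mL apiece, read by AlphaScreen after 30 min at room temperature.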
Shiga inhibitor: blocks Shiga toxin action in Vero cells | 290,000 tested, 9.2% active | Vero cells, Shiga toxin protein synthesis inhibition reporter | inhibition, % at 38.7 µM | AID 2315; in the data active = inhibition mostly above about 28%, no sharp cut-off; inactive = mostly below about 43%; also: 0% is about no effect
The depositor's hits bear a star; ? = inconclusive; . = no result given; + = active, no number; [ ] = another dose, or the depositor's remark.

SMILES	Marburg entry inh	CHX counter	Lassa entry inh	AMA1-RON2 inh	Shiga inhibitor
COc1cccc(N2CCN(C(=O)CN3CCSc4ccc(S(=O)(=O)N(C)C)cc43)CC2)c1	.	.	-8.7%[46.1 µM]	.	.
Cc1ccc(C(=O)NC(=S)Nc2cc(-c3nc4ccccc4s3)ccc2C)cc1	?	65.2*	23.2%	-6.1%	116.9*
c1ccc(COCCCc2cnc[nH]2)cc1	.	-0.7	.	.	21.4
O=C(Cc1ccccc1)NCC(=O)N1CCN(c2ccccc2)CC1	?	-2.6	-4.2%	24.0%	-5.2
CCOC(=O)Cc1cc(=O)n2[nH]c(-c3ccccc3)cc2n1	1.5%	-1.7	1.5%	-8.6%	-2.8
O=C(O)CCc1nc(-c2ccccc2)c(-c2ccccc2)o1	?	-4.7	41.6%	.	-1.3
c1ccc(Oc2nc(NC3CCCCC3)c3[nH]cnc3n2)cc1	.	-3.2	.	.	-5.0
CC1CCN(C(=O)Nc2ccc3nsnc3c2)CC1	3.3%	19.6*	2.0%	5.7%	107.4*
Cc1ccc(C(=O)O/N=C(\N)Cc2cccs2)c(Cl)c1	.	82.5*	.	23.7%	84.5*
CCc1ccc(-c2nc(CS(=O)CC(=O)NC3CC3)c(C)o2)cc1 (stereo not drawn)	.	10.3	.	-14.9%	12.1
CC(=O)Nc1ccccc1NC(=O)C/C(C)=N/NC(=O)c1ccncc1	-2.7%	11.6	10.7%	98.4%	-3.0
O=C(Cc1cccs1)Nc1ccc(Cl)cc1	5.4%	17.4*	19.4%	16.2%	+
COCCN1Cc2cccc(C(=O)Nc3cccc(-c4nc5ccccc5[nH]4)c3)c2C1=O	?	48.0*	?	-8.6%	105.1
O=C1CS/C(=N\NC(=O)c2ccccc2)N1	0.6%[46.1 µM]	-1.4	-1.6%	29.2%	-4.8
O=Cc1cn[nH]c1-c1ccccc1	.	-2.9	.	-4.6%	-10.1
CC1=C(C(=O)N(C(C)C)C(C)C)CC(CC(=O)NC2CC2)C(=O)N1CCCN1CCCC1=O (stereo not drawn)	.	.	.	2.2%	.
Cc1[nH]n(-c2ccccc2)c(=O)c1C=NC1CCCCCC1	-12.4%	20.0*	12.9%	-3.7%	38.7
CC(Sc1nc2ccccc2c(=O)n1C)C(=O)Nc1ccc2c(c1)OCCO2 (stereo not drawn)	.	.	.	-2.4%	.
COc1ccc(C(=O)Nc2ccc(NC(=O)C3CC3)cn2)cc1	16.8%[46.1 µM]	12.9	22.7%	-7.1%	34.4
Cc1[nH]n(-c2ccccc2)c(=O)c1C=Nc1cccc(F)c1	10.6%	9.0	-19.5%	15.0%	57.1*
O=C(CNC(=O)C(c1ccccc1)c1ccccc1)N/N=C\c1ccc(C(=O)O)cc1	.	11.4	.	-3.2%	-9.5
CCOC(=O)CCSc1nc(C)c2cc(C)c(C)cc2n1	10.2%	29.7*	-13.3%	22.8%	43.5*
CCC(C)NC(=O)Nc1ccc(F)c(Cl)c1 (stereo not drawn)	10.7%[46.1 µM]	22.6*	-3.2%	8.5%	34.3
Cc1cccc(C(=O)Nc2ccccc2SCC(=O)Nc2ccc(C)c(Cl)c2)c1	?	21.9*	?	4.4%	17.3
Cc1ccccc1NS(=O)(=O)c1ccc(NC(=O)c2nc3ncccn3n2)cc1	12.9%	-3.4	?	9.8%	1.8
SMILES	Marburg entry inh	CHX counter	Lassa entry inh	AMA1-RON2 inh	Shiga inhibitor
Cc1cccc(/C(N)=N/OC(=O)Cc2cccs2)c1	2.0%	68.4*	11.3%	19.7%	96.4*
COc1ccc(-c2nc(CS(=O)CC(=O)NCCC3=CCCCC3)c(C)o2)cc1 (stereo not drawn)	.	30.6*	.	0.0%	81.5
CCOCCCNc1ccc(-c2ccccc2)nn1	-6.1%	26.6*	?	-1.6%	109.0*
CCc1ccc(NC(=O)C2CCCN2C(=O)NC2CCCCC2)cc1 (stereo not drawn)	2.9%[46.1 µM]	-1.4	-3.5%[46.1 µM]	3.8%	-4.4
O=C(OC1CNC(C#Cc2cc3ncnc(Nc4ccc(OCc5cccc(F)c5)c(Cl)c4)c3s2)C1)N1CCOCC1 (stereo not drawn)	.	.	2.81µM*	.	.
Cc1ccc(-c2cc(-c3cccc(F)c3)n[nH]2)c(O)c1	?	31.1*	?	80.1%	75.6*
CCCN(CCC)c1nn2c(=O)c(C(=O)NCc3cccc(OC)c3)cnc2s1	.	.	23.4%[46.1 µM]	.	.
Cc1cccc(N2C(=O)C(CC(=O)Nc3cccc(F)c3)N(Cc3cccs3)C2=O)c1 (stereo not drawn)	.	.	4.3%[46.1 µM]	.	.
COc1cccc2cc(C(=O)OCC(=O)NCc3ccc4c(c3)OCO4)c(=O)oc12	.	37.9*	.	10.2%	67.5*
O=S(=O)(NCCNC/C=C/c1ccc(Br)cc1)c1cccc2cnccc12	10µM*	.	?	.	.
CCOc1cc(CNCCc2ccc(S(N)(=O)=O)cc2)ccc1OCc1ccccc1	6.51µM*	-2.4	?	-7.3%	-18.7
